Records with an inconclusive call do not appear. A call without a number means that no potency is given here. Calls of active or inactive are those of the source. Calls follow the shape of the dose curve; as a rule, active = well fitted cell-killing curve with a large enough effect in the repeat runs; inconclusive = weak or mixed curves, or effect the other way; inactive = no such curve, though single readings can be large or run the other way.
Potency is read from the fitted curve at half-maximal effect.

The assay is described as follows: qHTS assay to identify aromatase inhibitors - cell viability counter screen (AID 743084).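 Also: cells stimulated with testosterone during compound exposure; nearly all actives have a fitted effect of over 55% in size.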 Particulars: MCF-7 aro ERE viability, CellTiter-Fluor, 24 h; series mostly up to 70.3 µM. (In general: qHTS replaces the single test concentration by a dilution series.)
For `CCCCNC(=O)NS(=O)(=O)c1ccc(N)cc1`, the Potency result was “inactive”.
For `CCCCCCCCCCCCCCCCCC(=O)OCC(O)CO` (stereo not given) the value was “inactive”; for `COCC(C)N` (stereo not given), “inactive”.
On to `CCCCCCCCCCCCCC(=O)OC(C)C`, for which the Potency entry is “inactive”.
For `N[C@@H](Cc1c[nH]c2ccccc12)C(=O)O` the value was “inactive”; for `CCCCC/C(C=O)=C\c1ccccc1`, “inactive”; for `C=CCOC(=O)CC(C)C`, “inactive”.
For `CC(=O)c1ccc(S(=O)(=O)NC(=O)NC2CCCCC2)cc1` the value was “inactive”.
For the molecule `COC(=O)c1ccc(O)cc1`, the Potency result is “inactive”.
For `Oc1cccc(O)c1` the value was “inactive”; for `COc1ccccc1O`, “inactive”.
Under `CC(C)CC(C)CC(O)CC(C)C` (stereo not given) stands “inactive”; under `NC(=O)N1c2ccccc2C=Cc2ccccc21`, “inactive”.
Under `O=C1CCCCCN1` stands “inactive”.
With `O=c1c(-c2ccc(O)cc2)coc2cc(O)cc(O)c12`, the Potency result is “inactive”.
For `O=C(O)Cc1cccc2ccccc12` the value was “inactive”.
`COc1cc(O)c(C(=O)c2ccccc2)cc1S(=O)(=O)O`: the Potency result was “inactive”.
Under `CCCCOCCOCCOC(C)=O` stands “inactive”; under `Cn1cnc2c1c(=O)[nH]c(=O)n2C`, “inactive”; under `COCCOCCOC`, “inactive”.
For `CCOC(=O)C(C)(C)Oc1ccc(Cl)cc1` the value was “inactive”; for `CC(O)COc1ccccc1` (stereo not given), “inactive”; for `Cc1cccc(C)c1O`, “inactive”.
For `COC(=O)c1ccc(C=O)cc1`, the Potency entry is “inactive”.
For `Cc1ccc(O)c(-n2nc3ccccc3n2)c1` the value was “inactive”.
For `Cc1cccc2ccccc12` the value was “inactive”; for `CC(=O)CCC(C)C`, “inactive”; for `O=[N+]([O-])c1ccc(O)cc1`, 63.5 µM (active).
For `CCCCCCCCOc1ccc(C(=O)c2ccccc2)c(O)c1`, the Potency result is “inactive”.
Under `Cc1c(N(C)CS(=O)(=O)O)c(=O)n(-c2ccccc2)n1C` stands “inactive”.

The record behind these values is PubChem BioAssay (Tox21).
